Assay results reported in PubChem BioAssay (NCATS).
Inconclusive results are not listed. Active and inactive are the calls of the source. Unless noted, calls come from the whole dose curve; as a rule, active = well fitted curve in the direction sought with a large enough effect; inconclusive = small, poorly fitted or top-dose-only effect, or another doubt; inactive = no such curve, though single readings can be large; an effect the other way counts as inactive or inconclusive.

Tests used:
[1] = Cell Viability - MRC5 (AID 434; calls by dose curve;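 note: potency is the fitted concentration of half-maximal effect; potency reflects cytotoxicity seen as loss of intracellular ATP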); settings: MRC5 lung fibroblast viability, qHTS
Method in brief: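 MRC5 normal human lung fibroblasts, 1500 cells/well, exposed to compound for 40 hr at 37 C. Cellular ATP was read by CellTiter-Glo luminescence; data normalized to DMSO and 100 uM tamoxifen, with AC50 from Hill fits.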

[2] = Cellular Toxicity (caspase-3) HepG2 (AID 654); settings: HepG2 caspase-3 activation, luminescence; series mostly up to 92.2 µM;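 note: cells exposed to compound for 16 hours before reading; 0% = DMSO alone and 100% = caspase signal from 100 µM tamoxifen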
Method in brief: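 HepG2 cells (1500/well) in complete medium were treated with compounds for 16 hr at 37 °C. Caspase-3/7 activity was then read as luminescence from peptide-aminoluciferin cleavage. AC50 came from Hill fits, normalized to DMSO and 100 uM tamoxifen.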

[3] = Cellular Toxicity (caspase-3) HUV-EC-C (AID 656); settings: HUV-EC-C cells, caspase-3 activation (apoptosis); series mostly up to 92.2 µM
Method in brief: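 HUV-EC-C endothelial cells, 1000/well, were pre-incubated 5 hr at 37°C, then exposed to compounds for 16 hr at 37°C. Caspase-Glo 3/7 luminescence was read after 20 min at room temperature. AC50 came from Hill fits, normalized to DMSO and 100 uM tamoxifen.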

[4] = Cellular Toxicity (caspase-3) SHSY5Y (AID 657); settings: SH-SY5Y caspase-3 activation; series mostly up to 91.7 µM
Method in brief: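 SH-SY5Y human neuroblastoma cells (1500/well) were treated with compounds for 16 h at 37 °C, then Caspase-Glo 3/7 luminescence was read after 1 h at room temperature. Data normalized to DMSO and 10 uM staurosporine; AC50 from Hill fits.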

[5] = Cellular Toxicity (caspase-3) MRC-5 (AID 659); settings: MRC-5 cells, luminescence, normalized: DMSO 0%, 10 µM staurosporine 100%; series mostly up to 91.7 µM
Method in brief: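 MRC-5 human normal lung fibroblasts, 1500 cells/well, treated 16 h at 37 °C in complete medium. Caspase 3/7 measured by Caspase-Glo luminescence after 1 h at room temperature. Normalized to DMSO and 10 uM staurosporine; AC50 from Hill fit.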

[6] = Cellular Toxicity (caspase-3) Mesangial (AID 660); settings: mesangial cells, normalized: DMSO 0%, 100 µM tamoxifen 100%; series mostly up to 91.7 µM
Method in brief: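 Human renal glomerular mesangial cells (1000/well) were treated with compounds for 16 h at 37 °C in complete medium, then caspase 3/7 activity was read by Caspase-Glo luminescence. Data were normalized to DMSO and 100 uM tamoxifen; AC50 from Hill fits.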

[7] = Cellular Toxicity (caspase-3) SK-N-SH (AID 661); settings: SK-N-SH caspase-3 activation, qHTS, DMSO as zero, staurosporine as full; series mostly up to 91.7 µM
Method in brief: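 SK-N-SH human neuroblastoma cells (1500/well) were treated with compounds for 16 hr at 37 °C in complete medium; caspase 3/7 activity was read by Caspase-Glo luminescence. AC50 came from Hill fits of data normalized to DMSO and 10 uM staurosporine.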

[8] = Cellular Toxicity (caspase-3) H-4-II-E (AID 663); settings: H-4-II-E rat hepatoma; Potency: caspase-3 activation; series mostly up to 92.2 µM;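 note: cells exposed to compound for 16 hr before readout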
Method in brief: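 Rat hepatoma H-4-II-E cells (1500/well) plated 5 hr, then exposed to compound titrations for 16 hr at 37 °C. Caspase-Glo 3/7 luminescence read after 20 min at RT; data normalized to DMSO and 100 uM tamoxifen, AC50 from Hill fits.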

[9] = Cellular Toxicity (caspase-3) N2a (AID 665); settings: N2a cells, luminescence, normalized: DMSO 0%, 10 µM staurosporine 100%; series mostly up to 92.2 µM;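 note: compound exposure lasted 16 h at 37 °C before readout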
Method in brief: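 Mouse N2a neuroblastoma cells (1500/well) were treated with compounds for 16 h at 37 °C, then caspase-3/7 activity was read by Caspase-Glo luminescence after 1 h at room temperature. Data were normalized to DMSO and 10 uM staurosporine; AC50 from Hill fits.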

[10] = Cellular Toxicity (caspase-3) NIH 3T3 (AID 666); settings: NIH 3T3 caspase-3 activation, apoptosis/toxicity, 0% DMSO, 100% is 100 µM tamoxifen; series mostly up to 92.2 µM;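 note: caspase signal read after 16 h compound exposure; 0% = DMSO basal and 100% = 100 µM tamoxifen stimulation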
Method in brief: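 Mouse NIH 3T3 fibroblasts (1000 cells/well) were treated with compound for 16 hr at 37°C in complete medium; caspase-3/7 activity was read by Caspase-Glo luminescence. Normalized to DMSO and 100 uM tamoxifen; AC50 from Hill fits.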

[11] = Cellular Toxicity (caspase-3) Renal Proximal Tubule (AID 667); settings: renal proximal tubule cells, primary cells freshly taken from rat; Potency: caspase-3 activation; series mostly up to 91.7 µM;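 note: cells exposed to compound for 16 hours at 37 °C before detection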
Method in brief: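 Primary rat proximal tubule cells, 1000/well, 5 h plating at 37 °C, then compound 16 h at 37 °C. Caspase-Glo 3/7 reagent, 1 h RT, luminescence. Normalized to DMSO (basal) and 10 uM staurosporine (100%); Hill-fit AC50.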

[12] = MultiTox-Fluor Cytotoxicity Assay - LYMP1-001 - Dead Cells (AID 946); settings: LYMP1-001 lymphoblastoid cells, dead-cell protease fluorescence; series mostly up to 92.2 µM;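 note: 0% = DMSO and 100% = tetraoctylammonium bromide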
Method in brief: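 AC50 from Hill fit of concentration-response; data normalized to DMSO (basal) and 15 uM tetraoctylammonium bromide (100%). LYMP1-001 lymphoblastoid cells, 2500/well, 16 hr compound at 37 C; dead-cell protease fluorescence, Ex/Em 485/520.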

[13] = Cell Viability - LYMP1-002 - Assay at 16 hr (AID 948); settings: LYMP1-002 lymphoblastoid cell viability; series mostly up to 92.2 µM;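 note: 0% = DMSO alone and full effect = 92 µM tetraoctylammonium bromide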
Method in brief: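 Human lymphoblastoid cells (LYMP1-002), 2500/well, were preincubated 5 hr at 37 C, then exposed to compounds for 16 hr at 37 C in complete medium. Cellular ATP was read by CellTiter-Glo luminescence after 30 min at room temperature; AC50 from Hill fits.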

[14] = MultiTox-Fluor Cytotoxicity Assay - LYMP1-002 - Live Cells (AID 955); settings: LYMP1-002 lymphoblastoid live-cell protease fluorescence viability; series mostly up to 46.1 µM; note: % is set by controls: 0 for no effect and ±100 for the full control effect
Method in brief: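 Human lymphoblastoid LYMP1-002 cells, 2500/well in complete medium, rested 5 hr at 37 C, then exposed to compounds for 16 hr at 37 C. Live-cell protease cleavage of GF-AFC read by fluorescence (Ex/Em 405/510) after 60 min at room temperature; AC50 from Hill fits.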

[15] = MultiTox-Fluor Cytotoxicity Assay - LYMP1-003 - Live Cells (AID 962); settings: LYMP1-003 lymphoblastoid cells, MultiTox-Fluor live-cell protease fluorescence; series mostly up to 92.2 µM;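 note: 0% = DMSO only and full loss = 92 µM tetraoctylammonium bromide; cytotoxic hits lower the live-cell protease signal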
Method in brief: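 LYMP1-003 human lymphoblastoid cells (2500/well) in complete medium were preincubated 5 hr at 37 C, then exposed to compounds for 16 hr at 37 C. Live-cell protease cleavage of GF-AFC read by fluorescence (Ex/Em 405/510); AC50 from Hill fits.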

[16] = Cell Viability - LYMP1-003 - Assay at 24 hr (AID 963); settings: LYMP1-003 lymphoblastoid cell viability; series mostly up to 92.2 µM;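 note: plate controls were DMSO only for no effect and tetraoctylammonium bromide positive control for full effect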
Method in brief: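 Human lymphoblastoid LYMP1-003 cells (2500/well) were rested 5 hr at 37 C, then exposed to compounds in complete medium for 24 hr at 37 C. Cellular ATP was quantified by CellTiter-Glo luminescence, and AC50 values came from Hill fits of concentration-response data.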

[17] = Cell Viability - LYMP1-002 - Assay at 24 hr (AID 993); settings: LYMP1-002 lymphoblastoid cells viability; series mostly up to 92.2 µM; note: % is set by controls: 0 for no effect and ±100 for the full control effect
Method in brief: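 Human lymphoblastoid LYMP1-002 cells, 2500/well in complete medium, were treated with compounds for 24 h at 37 C; intracellular ATP was read by CellTiter-Glo luminescence. AC50 values came from Hill-equation fits of qHTS concentration-response data.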

[18] = qHTS Assay for Identification of Small Molecule Inducers of Hypoxia Response (AID 2120; active = well fitted curve in the direction sought with a large enough effect in the signal ratio, with a control signal flat, not every such curve was filed as active; the % refers to the signal ratio; note: 0% is about no effect); settings: hypoxia response reporter cells, beta-lactamase ratio readout; series mostly up to 104 µM
Method in brief: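 HRE-beta-lactamase reporter in CellSensor HRE-bla ME-180 cells, 2500 cells/well in Opti-MEM with 0.5% dialyzed FBS; compounds tested as titration series, 17 h at 37 degrees C. CCF4 substrate 2.5 h at room temperature; AC50 from 460/530 nm ratio.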

[19] = biological target: Peroxisome proliferator-activated receptor alpha (Homo sapiens) (UniProt Q07869); assay: qHTS assay for small molecule agonists of the peroxisome proliferator-activated receptor alpha (PPARalpha) signaling pathway (AID 651778); settings: PathHunter PPARalpha complementation, chemiluminescence, 6 h; max response: hits give high values; note: % of control where 0% means no effect
Sequence of Peroxisome proliferator-activated receptor alpha (Homo sapiens) (Q07869 whole entry, looked up, the tested form may be a part): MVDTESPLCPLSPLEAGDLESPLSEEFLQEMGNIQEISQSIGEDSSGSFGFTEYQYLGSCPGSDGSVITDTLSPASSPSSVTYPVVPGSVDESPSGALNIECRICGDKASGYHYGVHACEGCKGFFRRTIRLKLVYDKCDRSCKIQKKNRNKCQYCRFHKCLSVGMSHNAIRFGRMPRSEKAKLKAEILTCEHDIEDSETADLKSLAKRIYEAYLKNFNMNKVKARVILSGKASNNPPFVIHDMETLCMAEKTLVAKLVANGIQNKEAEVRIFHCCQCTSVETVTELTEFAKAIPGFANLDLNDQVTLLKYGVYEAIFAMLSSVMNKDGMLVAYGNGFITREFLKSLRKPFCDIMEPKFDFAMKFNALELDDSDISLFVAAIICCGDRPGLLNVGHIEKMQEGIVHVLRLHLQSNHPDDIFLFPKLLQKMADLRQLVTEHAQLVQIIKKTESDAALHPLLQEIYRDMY
Method in brief: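 Enzyme-fragment complementation assay in which ligand-bound PPARalpha translocates and forms an active enzyme that generates chemiluminescence. Cells were plated overnight, exposed to compound for 6 hr at 37 C, and then given detection reagent for 60 min at room temperature.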

[20] = qHTS assay for small molecule agonists of the antioxidant response element (ARE) signaling pathway measured by Nrf2-dependant transcriptional activity - cell viability counter screen (AID 720653; active = well fitted curve in the direction sought with a large enough effect in the repeat runs; an effect the other way counts as inactive or inconclusive; note: % is set by controls: 0 for no effect and ±100 for the full control effect); settings: ARE-bla HepG2 viability, CellTiter-Glo ATP luminescence, 16 h; max response: hits give low values
Method in brief: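 ARE-bla HepG2 cells treated with compounds for 16 h at 37C; this counter screen measures viability as intracellular ATP by CellTiter-Glo luminescence after 30 min at room temperature.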

CCCCNCC
inactive: Potency [1] > 92 µM | Potency [2] | Potency [3] | Potency [4] | outcome [5] | outcome [6] | outcome [7] | Potency [8] | outcome [9] | outcome [10] | Potency [11] | Potency [12] | Potency [13] | outcome [14] | Potency [15] | Potency [16] | Potency [17] | Potency [18] | max response [19] -6.73% | max response [20] 3.95%

O=[N+]([O-])c1cccc(I)c1
inactive: Potency [1] > 92 µM | Potency [2] | Potency [3] | Potency [4] | outcome [5] | outcome [6] | outcome [7] | Potency [8] | outcome [9] | outcome [10] | Potency [11] | Potency [12] | Potency [13] | outcome [14] | Potency [15] | Potency [16] | Potency [17] | Potency [18] | max response [19] -0.601% | max response [20] 2.94%

CCNC(=S)NCC
inactive: Potency [1] > 92 µM | Potency [2] | Potency [3] | Potency [4] | outcome [5] | outcome [6] | outcome [7] | Potency [8] | outcome [9] | outcome [10] | Potency [11] | Potency [12] | Potency [13] | outcome [14] | Potency [15] | Potency [16] | Potency [17] | Potency [18] | max response [19] -2.88% | max response [20] -3.61%

Cc1c(N)cccc1Cl
inactive: Potency [1] > 92 µM | Potency [2] | Potency [3] | Potency [4] | outcome [5] | outcome [6] | outcome [7] | Potency [8] | outcome [9] | outcome [10] | Potency [11] | Potency [12] | Potency [13] | outcome [14] | Potency [15] | Potency [16] | Potency [17] | Potency [18] | max response [19] -2.61% | max response [20] -6.28%

CCCCCCN
inactive: Potency [1] > 92 µM | Potency [2] | Potency [3] | Potency [4] | outcome [5] | outcome [6] | outcome [7] | Potency [8] | outcome [9] | outcome [10] | Potency [11] | Potency [12] | Potency [13] | outcome [14] | Potency [15] | Potency [16] | Potency [17] | Potency [18] | max response [19] 1.86% | max response [20] -8.85%

CC(=O)c1ccc(Cl)c(Cl)c1Cl
inactive: Potency [1] > 92 µM | Potency [2] | Potency [3] | Potency [4] | outcome [5] | outcome [6] | outcome [7] | Potency [8] | outcome [9] | outcome [10] | Potency [11] | Potency [12] | Potency [13] | outcome [14] | Potency [15] | Potency [16] | Potency [17] | Potency [18] | max response [19] -0.114% | max response [20] 4.27%
